# Screen size: about 310,000 compounds; about 14,000 (4.5%) showed an effect of 50% or more. The effect is printed as a negative number. The full list was thinned out, with strong results kept by preference.
# Target: human ether-à-go-go-related gene (hERG) potassium channel (human, UniProt Q12809)
# Experiment: primary screen, population patch clamp on CHO cells stably expressing hERG; higher = less effect of the substance
# 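Further: peak tail current of the secondary pulse compared with the same well before compound.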
# Chain of human ether-à-go-go-related gene (hERG) potassium channel (Q12809 whole entry, looked up): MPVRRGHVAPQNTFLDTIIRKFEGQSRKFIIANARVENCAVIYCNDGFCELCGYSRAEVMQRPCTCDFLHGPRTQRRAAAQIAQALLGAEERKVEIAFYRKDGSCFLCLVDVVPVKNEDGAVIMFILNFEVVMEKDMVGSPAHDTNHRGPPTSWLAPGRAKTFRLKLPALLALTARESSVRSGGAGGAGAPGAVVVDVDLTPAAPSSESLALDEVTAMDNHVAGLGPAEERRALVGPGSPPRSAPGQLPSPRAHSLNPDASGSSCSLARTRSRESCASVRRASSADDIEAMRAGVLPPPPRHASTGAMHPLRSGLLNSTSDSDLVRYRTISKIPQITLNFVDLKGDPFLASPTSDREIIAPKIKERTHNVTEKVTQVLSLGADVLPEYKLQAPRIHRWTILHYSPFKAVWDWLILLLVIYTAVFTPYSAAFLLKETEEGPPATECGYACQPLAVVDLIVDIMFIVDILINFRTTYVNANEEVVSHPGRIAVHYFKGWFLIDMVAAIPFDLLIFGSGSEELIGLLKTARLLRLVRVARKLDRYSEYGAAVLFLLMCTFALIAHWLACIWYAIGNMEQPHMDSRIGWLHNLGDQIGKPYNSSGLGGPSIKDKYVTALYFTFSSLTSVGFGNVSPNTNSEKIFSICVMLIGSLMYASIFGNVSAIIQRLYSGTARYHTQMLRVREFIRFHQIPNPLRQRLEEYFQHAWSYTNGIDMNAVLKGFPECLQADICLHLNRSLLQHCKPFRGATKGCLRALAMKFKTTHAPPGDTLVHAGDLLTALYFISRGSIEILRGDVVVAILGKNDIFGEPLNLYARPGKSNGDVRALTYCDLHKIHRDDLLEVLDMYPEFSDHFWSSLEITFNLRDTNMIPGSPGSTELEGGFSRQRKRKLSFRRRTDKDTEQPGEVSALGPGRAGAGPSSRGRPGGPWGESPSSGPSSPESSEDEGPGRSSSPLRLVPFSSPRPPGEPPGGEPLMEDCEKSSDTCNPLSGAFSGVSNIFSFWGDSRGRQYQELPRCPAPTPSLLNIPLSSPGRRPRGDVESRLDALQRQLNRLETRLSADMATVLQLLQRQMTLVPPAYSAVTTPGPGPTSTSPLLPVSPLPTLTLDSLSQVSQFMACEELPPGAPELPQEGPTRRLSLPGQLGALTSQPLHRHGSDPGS
row,SMILES,"hERG current change (%, negative = inhibition) at 10uM"
1,CCCc1nc(C)c2c(=O)[nH]c(-c3cc(S(=O)(=O)N4CCN(CC)CC4)ccc3OCC)nn12.O=C(O)CC(O)(CC(=O)O)C(=O)O,0.215%
2,CC(=O)c1cc(C#N)c(Oc2ccc(F)cc2)nc1C,13.7%
3,Cc1onc(-c2ccccc2)c1C(=O)N1CCN(S(=O)(=O)c2ccccc2C(F)(F)F)CC1,22.6%
4,Cc1ccc(C(=O)OCC(=O)Nc2ccc(C(N)=O)cc2)s1,10.1%
5,COc1cccc2sc(N(CCN(C)C)C(=O)c3ccc(S(=O)(=O)N4CCCC4)cc3)nc12.Cl,-31.2%
6,CCOC(=O)NCc1ccc2c(c1)OCO2,19.7%
7,CCCCn1c(N)nc2ccccc21.Cl,-8.47%
8,O=C(NN1CCOCC1)c1cc(-c2ccc(Cl)c(Cl)c2)nc2ccccc12,10.8%
9,Cl.Clc1ccc(OCCCN2CCc3ccccc3C2)c(Br)c1,-34.8%
10,Cc1ccc(NC(=O)C2CCCN2C(=O)c2cccs2)c(C)c1 (stereo not shown),12.7%
11,O=C(O)CC1NC(=O)N(c2ccc(Cl)cc2)C1=O (stereo not shown),19.5%
12,CCOC(=O)c1c(CN2CCCCC2C)oc2ccc(OC)cc12.Cl (stereo not shown),-58.9%
13,COc1cc(CNC(C)c2ccccc2)c(Br)cc1OCC(N)=O (stereo not shown),-17.2%
14,Cc1c(CCOC(=O)c2ccc([N+](=O)[O-])cc2)sc[n+]1CC(=O)c1ccccc1.[Br-],-63.7%
15,CC1CCCN(Cc2cnc(Cl)s2)C1 (stereo not shown),13%
16,CSC[C@H](NC(=O)Cc1c(C)c2cc3c(C)c(C)oc3cc2oc1=O)C(=O)N[C@@H](Cc1ccccc1)C(=O)O,1.76%
17,CN1CCN(CCOC2c3ccccc3CSc3ccc(Cl)cc32)CC1.O=C(O)/C=C\C(=O)O (stereo not shown),-57.2%
18,CC(=O)N1N=C(c2ccccc2)CC1c1cn(Cc2ccccc2)c2ccccc12 (stereo not shown),-13.6%
19,COc1ccc(-c2cn(Cc3ccc(C(N)=O)cc3)c(-c3ccncc3)n2)cc1,-60.1%
20,CCOC(=O)C1CCN(C(=O)CSc2n[nH]c(=O)[nH]c2=O)CC1,7.16%
21,CCc1cc2c(N3CCN(c4ccccc4)CC3)ncnc2s1,-43.5%
22,O=C(NC1CCN(C(=S)Nc2ccccc2Cl)CC1)C1CCCCC1,14%
23,CN(C)CCCNS(=O)(=O)c1cc(Cl)c(Cl)cc1Cl,-27.8%
24,COc1ccc(C2C(C#N)=C(N)Nc3onc(C(C)(C)C)c32)c(OC)c1 (stereo not shown),3.15%
25,CCCCC(=O)Nc1c(O)c2ccccc2[nH]c1=O,-0.31%
26,COc1ccccc1N1CCN(CC(=O)Nc2cccc(F)c2)CC1,-28.1%
27,O=C1N(Cc2cccnc2)C[C@@H]2C[C@@H](c3ccc(-c4ccccc4)cc3)N3CCC[C@@]123,-71.3%
28,Cc1ccc(O)c(NC(=O)c2ccc3c(c2)C(=O)N(Cc2ccco2)C3=O)c1,3.81%

row,SMILES,"hERG current change (%, negative = inhibition) at 10uM"
1,O=C(CCCSc1nc2ccccc2[nH]1)NCc1ccccc1Cl,-19.3%
2,CC1CCN(c2cc(N3CCC(C)CC3)c([N+](=O)[O-])cc2/C=C(\C#N)c2nn(-c3ccccc3)c(N)c2C#N)CC1,-10.2%
3,CC(C)CCNC(=O)c1ccc(NC(=O)C2=CSCCO2)cc1,4.36%
4,Cc1ccc(CNC(=O)CN2CCCC(C)C2)cc1 (stereo not shown),-29.7%
5,O=C(Nc1ccccc1C(=O)N1CCCCC1)c1cc(F)c(F)cc1Cl,1.47%
6,O=C(CO/N=C/c1ccc(OC(F)F)cc1)NCc1cccs1,-62.6%
7,O=C(CSc1nnc(-c2ccc(Br)cc2)n1CCc1ccccc1)NC1CCS(=O)(=O)C1 (stereo not shown),-86.8%
8,O=C(c1cccs1)N1CCN(c2ncccn2)CC1,0.299%
9,CCN(CC)c1ccc(NC(=O)CN2CCN(CC(=O)Nc3ccc(OC)cc3)CC2)cc1,-74.9%
10,CCN(CC)CCSc1nnc2c3cc(C)ccc3n(Cc3ccccc3)c2n1,-79.1%
11,CCOC(=O)Cc1nnc(NC(=O)c2ncn[nH]2)s1,-9.4%
12,CCCN1CCC(NC(=S)Nc2ccc(S(N)(=O)=O)cc2)CC1,10.7%
13,O=C(C1=C[C@@H](c2ccc(Br)cc2)C[C@@H](OCCCCO)O1)N1CCN(Cc2ccc3c(c2)OCO3)CC1,-55.3%
14,Cc1c(NC(=O)CSc2nnc3c4ccccc4n(CCc4ccccc4)c3n2)c(=O)n(-c2ccccc2)n1C,-27.2%
15,Cn1c(=O)[nH]c(=O)c2c1ncn2CCCc1ccccc1,1.26%
16,COCCn1c(C)cc(C(=O)Cn2nc(C(=O)O)c3ccccc3c2=O)c1C,-3.4%
17,CCCc1cc(=O)oc2cc(C)cc(OCC(=O)Nc3cccnc3)c12,-0.927%
18,CC(C)c1ccc(/C=N\NC(=O)c2ccc(Cn3cccn3)o2)cc1,-42%
19,Clc1ccccc1-c1nnc2n1-c1ccccc1SC2,-3.67%
20,O=[N+]([O-])c1cc(Cl)ccc1Sc1ccccn1,3.65%
21,COc1ccccc1N(C(=O)c1ccco1)C(C(=O)NC1CCCC1)c1cccnc1 (stereo not shown),-0.441%
22,CC(C)(Oc1ccc(Cl)cc1)C(=O)NC1CCCCC1,0.43%
23,O=C(CN1CCN(Cc2ccccc2)CC1)N/N=C/c1cccs1,-22.9%
24,COc1ccc(Cl)cc1NS(=O)(=O)c1cn(C)nc1C,7.1%
25,CCCN1C(=O)C(O)(CC(=O)c2ccc3c(c2)OCCO3)c2ccccc21 (stereo not shown),7.24%
26,CC(C)CCN1CCN(Cc2cccc(-n3cccn3)c2)CC1CCO (stereo not shown),-57.6%
27,CCOC(=O)C(CCCCCOc1ccccc1[N+](=O)[O-])C(=O)OCC,-8.54%
